PubChem BioAssay (NCATS)
Values joined by “and” are separate entries in the source; they are usually repeats but may differ in a detail not shown here. Identical values can stand only once. Results filed as inconclusive are left out. Active and inactive are the calls of the source. Unless noted, calls come from the whole dose curve; as a rule, active = well fitted curve in the direction sought with a large enough effect; inconclusive = small, poorly fitted or top-dose-only effect, or another doubt; inactive = no such curve, though single readings can be large; an effect the other way counts as inactive or inconclusive.

Legend:
[1] = target: Cytochrome P450 3A4 (Homo sapiens) (UniProt P08684); test: qHTS Assay for Inhibitors and Substrates of Cytochrome P450 3A4 (AID 884); note: nearly all actives have a fitted effect of over 50% in size; note: potency is the fitted concentration of half-maximal effect
Cytochrome P450 3A4 (Homo sapiens), sequence (P08684 whole entry, looked up): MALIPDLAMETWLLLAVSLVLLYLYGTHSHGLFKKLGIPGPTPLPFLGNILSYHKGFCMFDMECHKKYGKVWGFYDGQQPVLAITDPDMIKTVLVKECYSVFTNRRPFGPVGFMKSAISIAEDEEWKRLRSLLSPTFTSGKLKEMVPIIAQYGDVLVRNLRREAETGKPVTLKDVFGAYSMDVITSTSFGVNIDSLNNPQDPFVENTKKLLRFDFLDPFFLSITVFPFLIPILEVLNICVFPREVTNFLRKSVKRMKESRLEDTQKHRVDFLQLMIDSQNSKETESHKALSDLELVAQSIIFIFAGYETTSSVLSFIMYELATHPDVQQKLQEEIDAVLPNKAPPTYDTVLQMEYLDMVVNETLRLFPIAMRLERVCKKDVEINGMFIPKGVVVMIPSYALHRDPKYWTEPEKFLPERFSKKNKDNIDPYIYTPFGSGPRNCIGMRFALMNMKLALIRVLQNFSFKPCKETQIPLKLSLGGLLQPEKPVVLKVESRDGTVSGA
Summary of the method: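 Luminescent readout of luciferin produced by CYP3A4 (20 nM) dealkylation of Luciferin-PPXE, 25 uM (its KM). NADPH-driven reaction ran 60 min at RT after 10 min compound preincubation; data scaled to 57 uM ketoconazole as 100% inhibition.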

[2] = target: Cytochrome P450 3A4 (Homo sapiens) (UniProt P08684); test: qHTS Assay for Activators of Cytochrome P450 3A4 (AID 885); note: nearly all actives have a fitted effect of over 65% in size
Summary of the method: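 Luminescent readout of luciferin formed from 25 uM Luciferin-PPXE (KM level) by 20 nM CYP3A4 in 200 mM KPO4, with 60 min NADPH-driven reaction at room temperature after 10 min compound exposure. Ketoconazole (57 uM) defined 100% inhibition.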

[3] = target: Alpha-galactosidase (Coffea arabica) (UniProt Q42656); test: Counterscreen for Glucocerebrosidase Inhibitors: qHTS Assay for Coffee Bean alpha-Galactosidase at pH 4.5 (AID 957);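 note: plate controls were enzyme alone for no effect and no enzyme for full effect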
Alpha-galactosidase (Coffea arabica), sequence (Q42656 whole entry, looked up): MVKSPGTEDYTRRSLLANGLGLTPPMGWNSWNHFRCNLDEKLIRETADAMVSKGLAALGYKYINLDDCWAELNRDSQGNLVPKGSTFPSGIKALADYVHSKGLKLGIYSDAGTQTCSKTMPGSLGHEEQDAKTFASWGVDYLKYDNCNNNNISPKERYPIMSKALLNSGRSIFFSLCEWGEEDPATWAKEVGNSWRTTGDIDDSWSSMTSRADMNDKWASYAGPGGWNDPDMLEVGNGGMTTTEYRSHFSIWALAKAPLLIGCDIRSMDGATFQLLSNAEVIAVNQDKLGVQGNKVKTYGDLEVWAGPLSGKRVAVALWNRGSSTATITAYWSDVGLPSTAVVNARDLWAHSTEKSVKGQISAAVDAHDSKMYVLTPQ
Summary of the method: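 Enzyme is added first (2 nM final), then compounds titrated from 0.7 nM to 77 uM, then 80 uM 4-methylumbelliferyl alpha-D-galactopyranoside; after 20 min at room temperature a pH 10 NaOH/glycine stop precedes fluorescence reading at 365/440 nm.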

[4] = target: Alpha-galactosidase (Coffea arabica) (UniProt Q42656); test: Counterscreen for Glucocerebrosidase Inhibitors: qHTS Assay for Coffee Bean alpha-Galactosidase at pH 5.9 (AID 998);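 note: plate controls were uninhibited enzyme for no effect and no-enzyme basal signal for full effect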
Summary of the method: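 Enzyme 2 nM + cpd (0.7 nM–77 uM titration) + 4-MU-alpha-Gal 80 uM, pH 5.9 citrate/Tween-20, RT 20 min, NaOH/glycine stop pH 10, fluor 365/440. Normalized to no-enzyme and full-activity controls; Hill-fit AC50.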

[5] = Validation screen for inhibitors of Lassa infection (AID 463096; calls by dose curve; note: % is set by controls: 0 for no effect and ±100 for the full control effect)
[6] = target: M-phase phosphoprotein 8 (Homo sapiens) (UniProt Q99549); test: qHTS Validation Assay for Inhibitors for MPP8 Chromodomain Interactions with Methylated Histone Tails (AID 488949); note: potency is the fitted concentration of half-maximal effect; nearly all actives have a fitted effect of over 55% in size
M-phase phosphoprotein 8 (Homo sapiens), sequence (Q99549 whole entry, looked up): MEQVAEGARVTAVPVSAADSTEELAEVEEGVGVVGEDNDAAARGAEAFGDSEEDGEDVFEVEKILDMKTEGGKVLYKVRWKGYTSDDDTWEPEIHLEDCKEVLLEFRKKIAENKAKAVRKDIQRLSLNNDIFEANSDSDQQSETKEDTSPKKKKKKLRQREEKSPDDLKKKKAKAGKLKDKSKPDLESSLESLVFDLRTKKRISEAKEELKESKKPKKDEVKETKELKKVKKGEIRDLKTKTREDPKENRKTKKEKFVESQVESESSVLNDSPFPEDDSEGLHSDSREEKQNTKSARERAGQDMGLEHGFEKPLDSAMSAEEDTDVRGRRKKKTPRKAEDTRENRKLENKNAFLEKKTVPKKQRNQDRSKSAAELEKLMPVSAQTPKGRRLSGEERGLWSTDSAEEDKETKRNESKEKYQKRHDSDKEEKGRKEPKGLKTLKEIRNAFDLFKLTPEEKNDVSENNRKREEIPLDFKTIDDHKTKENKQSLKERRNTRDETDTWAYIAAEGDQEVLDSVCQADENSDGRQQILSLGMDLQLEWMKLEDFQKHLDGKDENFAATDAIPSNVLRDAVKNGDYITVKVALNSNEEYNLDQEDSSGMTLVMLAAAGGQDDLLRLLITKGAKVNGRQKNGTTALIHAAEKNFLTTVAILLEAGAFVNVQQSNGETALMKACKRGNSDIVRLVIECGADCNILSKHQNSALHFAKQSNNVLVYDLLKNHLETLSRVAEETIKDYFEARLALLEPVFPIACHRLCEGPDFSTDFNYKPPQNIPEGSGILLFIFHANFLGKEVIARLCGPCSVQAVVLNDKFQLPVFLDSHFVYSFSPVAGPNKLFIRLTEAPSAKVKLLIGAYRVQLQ
Summary of the method: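 50 nM MPP8 + 50 nM b-H3K9me3 peptide, PBS pH 7.4/0.01% Tween-20, 30 min RT; + cpd 30 min RT; + AlphaScreen donor/Ni-chelate acceptor beads 10 ug/mL final, 30 min dark; luminescence read.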

[7] = Inducers of the Endoplasmic Reticulum Stress Response (ERSR) in human glioma: Validation (AID 504836); note: 0% is about no effect
Summary of the method: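 Stably transfected U87-MG glioma cells carrying a GRP78-based luciferase sensor; 16 h compound incubation. Luminescence end-point read 10 min after Bright-Glo addition at room temperature.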

[8] = qHTS for Inhibitors of the Functional Ribonucleoprotein Complex (vRNP) of Lassa (LASV) Arenavirus: LASV Primary Screen - GLuc reporter signal (AID 1347082; calls by dose curve; tested in HEK293 reporter line; note: nearly all actives have a fitted effect of over 60% in size; note: potency is the fitted concentration of half-maximal effect; for activity change, negative = inhibition: % is set by controls: 0 for no effect and ±100 for the full control effect)
[9] = qHTS for Inhibitors of the Functional Ribonucleoprotein Complex (vRNP) of Lassa (LASV) Arenavirus: Viability assay - alamar blue signal for LASV Primary Screen (AID 1347083; calls by dose curve; tested in HEK293 reporter line; note: nearly all actives have a fitted effect of over 80% in size; note: potency is the fitted concentration of half-maximal effect)
[10] = qHTS for Inhibitors of the Functional Ribonucleoprotein Complex (vRNP) of Lymphocytic Choriomeningitis Arenaviruses (LCMV): Viability assay - alamar blue signal for LCMV Primary Screen (AID 1347085; calls by dose curve; tested in HEK293 reporter line; note: nearly all actives have a fitted effect of over 80% in size; note: potency is the fitted concentration of half-maximal effect)
[11] = target: Nucleoprotein (Lymphocytic choriomeningitis virus (strain Armstrong)) (UniProt P09992); test: qHTS for Inhibitors of the Functional Ribonucleoprotein Complex (vRNP) of Lymphocytic Choriomeningitis Arenaviruses (LCMV): LCMV Primary Screen - GLuc reporter signal (AID 1347086; calls by dose curve; note: nearly all actives have a fitted effect of over 70% in size; note: potency is the fitted concentration of half-maximal effect; for activity change, negative = inhibition: % is set by controls: 0 for no effect and ±100 for the full control effect)
Nucleoprotein (Lymphocytic choriomeningitis virus (strain Armstrong)), sequence (P09992 whole entry, looked up): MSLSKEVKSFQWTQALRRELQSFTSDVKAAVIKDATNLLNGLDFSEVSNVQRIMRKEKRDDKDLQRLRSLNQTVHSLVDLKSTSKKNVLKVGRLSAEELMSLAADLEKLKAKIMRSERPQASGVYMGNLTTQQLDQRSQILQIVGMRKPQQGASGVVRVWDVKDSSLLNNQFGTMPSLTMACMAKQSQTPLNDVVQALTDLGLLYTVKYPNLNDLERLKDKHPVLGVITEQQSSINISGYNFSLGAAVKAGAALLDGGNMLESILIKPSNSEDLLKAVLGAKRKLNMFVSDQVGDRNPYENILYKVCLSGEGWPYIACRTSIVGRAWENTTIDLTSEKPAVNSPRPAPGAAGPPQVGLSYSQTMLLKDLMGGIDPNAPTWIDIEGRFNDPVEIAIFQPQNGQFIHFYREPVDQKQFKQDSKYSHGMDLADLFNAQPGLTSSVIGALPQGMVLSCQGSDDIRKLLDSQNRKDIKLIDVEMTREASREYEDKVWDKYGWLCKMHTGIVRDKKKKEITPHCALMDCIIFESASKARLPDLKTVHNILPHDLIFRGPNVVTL

[12] = Primary qHTS to identify inhibitors of SARS-CoV-2 cell entry (AID 1645846; calls by dose curve; note: nearly all actives have a fitted effect of over 45% in size; note: potency is the fitted concentration of half-maximal effect); conditions: activity change, negative = inhibition: at 57.1 µM (top of the series) unless noted
Summary of the method: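 Inhibition of spike-mediated entry was scored in human ACE2-transfected Expi293F cells. Particles were MLV-pseudotyped with Wuhan-Hu-1 S carrying a 19-aa C-terminal deletion; signal was luciferase after two days, scaled between spike PP and fusion-protein-free PP.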

[13] = MultiTox-Fluor Cytotoxicity Assay - LYMP1-003 - Dead Cells (AID 961); note: nearly all actives have a fitted effect of over 70% in size
Summary of the method: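 Dead-cell protease release, detected as bis-AAF-R110 fluorescence at 485/520 nm, was measured in LYMP1-003 cells after 16 h compound treatment at 37 C. AC50 values came from Hill-modeled qHTS curves normalized to DMSO (0%) and 15 uM tetraoctylammonium bromide (100%).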

[14] = Cell Viability - LYMP1-003 - Assay at 40 hr (AID 964); note: % is set by controls: 0 for no effect and ±100 for the full control effect; nearly all actives have a fitted effect of over 60% in size
Summary of the method: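 Luminescent ATP signal (CellTiter-Glo) served as the viability read-out after 40 hr compound treatment of human lymphoblastoid LYMP1-003 cells at 37 C. Decreases in ATP were fitted with the Hill equation to give AC50.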

[15] = Cell Viability - LYMP1-002 - Assay at 40 hr (AID 994);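 note: 0% = DMSO only and full inhibition = 92 µM tetraoctylammonium bromide; nearly all actives have a fitted effect of over 60% in size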
Summary of the method: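 Cells are plated at 2500 per well and rested 5 hr at 37 C. Compounds are added and incubated 40 hr at 37 C. CellTiter-Glo reagent is added for 30 min at room temperature before luminescence is read.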

[16] = target: Peroxisome proliferator-activated receptor delta (Homo sapiens) (UniProt Q03181); test: qHTS assay for small molecule agonists of peroxisome proliferator-activated receptor delta signaling (AID 588534; calls by dose curve;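 note: 0% = DMSO basal wells and 100% = positive control agonist at 10 µM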)
Peroxisome proliferator-activated receptor delta (Homo sapiens), sequence (Q03181 whole entry, looked up): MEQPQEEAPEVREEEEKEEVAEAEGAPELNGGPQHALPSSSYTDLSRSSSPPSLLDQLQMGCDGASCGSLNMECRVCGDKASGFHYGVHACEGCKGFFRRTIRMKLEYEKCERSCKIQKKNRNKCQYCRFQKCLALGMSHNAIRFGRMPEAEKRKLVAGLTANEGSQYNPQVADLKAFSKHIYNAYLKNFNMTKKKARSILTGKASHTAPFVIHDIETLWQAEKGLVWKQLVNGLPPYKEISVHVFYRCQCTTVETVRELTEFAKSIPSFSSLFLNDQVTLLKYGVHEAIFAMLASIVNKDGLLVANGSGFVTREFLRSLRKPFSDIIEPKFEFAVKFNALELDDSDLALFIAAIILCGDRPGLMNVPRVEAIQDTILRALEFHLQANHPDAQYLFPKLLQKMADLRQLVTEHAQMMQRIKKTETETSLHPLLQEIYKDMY
Summary of the method: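 Agonist-mode qHTS; reporter cells, 5 hrs 37 C pre-incubation; compound titration, 18 hrs 37 C; CCF4 dye, 2 hrs RT; fluorescence read. EC50/efficacy via Hill fit.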

[17] = qHTS assay for small molecule agonists of the antioxidant response element (ARE) signaling pathway measured by Nrf2-dependant transcriptional activity - cell viability counter screen (AID 720653; active = well fitted curve in the direction sought with a large enough effect in the repeat runs; an effect the other way counts as inactive or inconclusive; note: % is set by controls: 0 for no effect and ±100 for the full control effect); conditions: ARE-bla HepG2 viability, CellTiter-Glo ATP luminescence, 16 h; max response: stronger effect = lower value
Summary of the method: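 ARE-bla HepG2 cells treated with compounds for 16 h at 37C; this counter screen measures viability as intracellular ATP by CellTiter-Glo luminescence after 30 min at room temperature.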

[18] = target: Nuclear receptor ROR-gamma (Homo sapiens) (UniProt P51449); test: qHTS assay for small molecule antagonists of the retinoid-related orphan receptor gamma (ROR-gamma) signaling pathway (AID 651802);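 note: CHO cells with doxycycline-induced ROR-gamma expression; % is set by controls: 0 for no effect and ±100 for the full control effect; nearly all actives have a fitted effect of over 60% in size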
Nuclear receptor ROR-gamma (Homo sapiens), sequence (P51449 whole entry, looked up): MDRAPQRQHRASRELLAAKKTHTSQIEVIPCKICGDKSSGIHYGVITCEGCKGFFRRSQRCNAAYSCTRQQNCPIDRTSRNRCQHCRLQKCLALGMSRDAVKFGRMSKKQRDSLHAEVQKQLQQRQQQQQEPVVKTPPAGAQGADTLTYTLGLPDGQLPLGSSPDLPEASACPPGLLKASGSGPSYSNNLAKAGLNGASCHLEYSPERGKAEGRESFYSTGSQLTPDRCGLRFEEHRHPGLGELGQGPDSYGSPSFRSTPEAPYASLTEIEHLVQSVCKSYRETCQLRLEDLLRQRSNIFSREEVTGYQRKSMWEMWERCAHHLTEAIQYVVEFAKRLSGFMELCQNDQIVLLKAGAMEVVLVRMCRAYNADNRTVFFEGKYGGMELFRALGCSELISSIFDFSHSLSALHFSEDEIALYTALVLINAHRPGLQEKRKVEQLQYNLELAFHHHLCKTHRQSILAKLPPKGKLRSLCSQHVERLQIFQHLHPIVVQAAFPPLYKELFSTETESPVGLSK
Summary of the method: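 Steps: cells dispensed; compound or DMSO transferred by pin tool; doxycycline added to induce the ROR response element-driven luciferase; plates held 16hr at 37C; ONE-Glo added and luminescence measured.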

[19] = target: Nuclear receptor subfamily 1 group I member 3 (Homo sapiens) (UniProt Q14994); test: Primary qHTS for antagonist of constitutive androstane receptor (CAR) against the NCATS DSHEA and TCM libraries (AID 1794836);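 note: HepG2 cells stably expressing hCAR with CYP2B6 luciferase reporter stimulated by CITCO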
Nuclear receptor subfamily 1 group I member 3 (Homo sapiens), sequence (Q14994 whole entry, looked up): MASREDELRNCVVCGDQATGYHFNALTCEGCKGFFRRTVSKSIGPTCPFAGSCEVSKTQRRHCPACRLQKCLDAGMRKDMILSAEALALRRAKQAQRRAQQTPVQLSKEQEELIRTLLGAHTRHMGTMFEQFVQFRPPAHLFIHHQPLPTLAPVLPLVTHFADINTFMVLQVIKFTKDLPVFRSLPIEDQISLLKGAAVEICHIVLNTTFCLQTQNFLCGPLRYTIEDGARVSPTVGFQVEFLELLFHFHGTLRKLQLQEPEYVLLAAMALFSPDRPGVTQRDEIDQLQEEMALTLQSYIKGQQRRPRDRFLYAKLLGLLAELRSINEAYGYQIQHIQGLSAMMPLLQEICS
Summary of the method: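 HepG2-CYP2B6-hCAR cells, attached 5 h, given compounds plus CITCO agonist […], incubated 24 h at 37 C. Luciferase luminescence read, multiplexed with CellTiter-Fluor viability (Ex/Em 405/540 nm).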

N#C/C(=C\c1ccc(O)c(O)c1)C(=O)NCCCNC(=O)/C(C#N)=C/c1ccc(O)c(O)c1
inactive: Potency [2] | outcome [3] | outcome [4] | Potency [5] | outcome [7] | Potency [8] | Potency [9] | Potency [10] | Potency [11]
active: Potency [1] 2 µM | Potency [6] 316 nM and 2.12 µM

NO
inactive: outcome [3] | Potency [5] | Potency [8] | Potency [9] | Potency [10] | Potency [11]

NC(=O)Nc1sc(-c2ccc(F)cc2)cc1C(N)=O
active: Potency [8] 432 nM | Potency [9] 273 nM | Potency [10] 137 nM | Potency [11] 273 nM
-30.6%: activity change, negative = inhibition [12]

CNC(=O)Nc1ccc(-c2nc(N3CC4CCC(C3)O4)c3cnn(C4CCC5(CC4)OCCO5)c3n2)cc1
active: Potency [8] 15.3 nM | Potency [9] 4.9 nM | Potency [10] 15.3 nM | Potency [11] 27.3 nM
-83.7%: activity change, negative = inhibition [12]

C[C@H]1[C@@H](OC(=O)CCC(=O)O)O[C@@H]2O[C@@]3(C)CC[C@@H]4[C@H](C)CC[C@@H]1[C@@]24OO3
active: Potency [8] 9680 nM | Potency [9] 5440 nM | Potency [10] 5440 nM | Potency [11] 3060 nM | Potency [12] 3.16 µM

CC1(C)CC(=O)c2c(C(F)(F)F)nn(-c3ccc(C(N)=O)c(NC4CCC(O)CC4)c3)c2C1 (stereo not drawn)
-89.6%: activity change, negative = inhibition [12]
active: Potency [8] 1090 nM | Potency [9] 611 nM | Potency [10] 769 nM | Potency [11] 273 nM

Oc1ccccc1Cl
inactive: Potency [1] | Potency [13] | Potency [14] | Potency [15] | Potency [16] | max response [17] -1.76% | Potency [8] | Potency [9] | Potency [10] | Potency [11]

c1ccc2c(c1)-c1cccc3cccc-2c13
inactive: Potency [1] | Potency [13] | Potency [14] | Potency [15] | Potency [16] | Potency [18] | max response [17] -12% and 0.837% | Potency [8] | Potency [9] | Potency [10] | Potency [11]

O=C(O)/C=C/c1ccc(O)c(O)c1
inactive: outcome [3] | outcome [4] | Potency [5] | outcome [7] | Potency [8] | Potency [9] | Potency [10] | Potency [11] | Potency [19]

CC(/C=C/c1cccc(Oc2ccc(F)cc2)c1)N(O)C(N)=O (stereo not drawn)
inactive: Potency [5] | Potency [8] | Potency [9] | Potency [10] | Potency [11]

O=c1cc(-c2ccc(O)c(O)c2)oc2cc(O)cc(O)c12
inactive: Potency [2] | Potency [8] | Potency [9] | Potency [10] | Potency [11] | Potency [19]
active: Potency [1] 15.8 µM

C=C(C)[C@@H]1CC=C(C=O)CC1
inactive: Potency [8] | Potency [9] | Potency [10] | Potency [11]
